Screen size: about 1,300 compounds; about 750 (58%) were called active. The list shows a part of the results.
Target: Sulfhydryl oxidase 1 (Homo sapiens) (UniProt O00391)
Assay: QSOX1 enzyme inhibitors, primary screen, biochemical, ROS-Glo H2O2 luminescence, HTS (AID 1347418)
Conditions: recombinant QSOX1, ROS-Glo H2O2 luminescence, at 12.5 µM, active compounds read high; active = any value above zero unless noted

Chain of Sulfhydryl oxidase 1 (Homo sapiens) (O00391 whole entry, looked up): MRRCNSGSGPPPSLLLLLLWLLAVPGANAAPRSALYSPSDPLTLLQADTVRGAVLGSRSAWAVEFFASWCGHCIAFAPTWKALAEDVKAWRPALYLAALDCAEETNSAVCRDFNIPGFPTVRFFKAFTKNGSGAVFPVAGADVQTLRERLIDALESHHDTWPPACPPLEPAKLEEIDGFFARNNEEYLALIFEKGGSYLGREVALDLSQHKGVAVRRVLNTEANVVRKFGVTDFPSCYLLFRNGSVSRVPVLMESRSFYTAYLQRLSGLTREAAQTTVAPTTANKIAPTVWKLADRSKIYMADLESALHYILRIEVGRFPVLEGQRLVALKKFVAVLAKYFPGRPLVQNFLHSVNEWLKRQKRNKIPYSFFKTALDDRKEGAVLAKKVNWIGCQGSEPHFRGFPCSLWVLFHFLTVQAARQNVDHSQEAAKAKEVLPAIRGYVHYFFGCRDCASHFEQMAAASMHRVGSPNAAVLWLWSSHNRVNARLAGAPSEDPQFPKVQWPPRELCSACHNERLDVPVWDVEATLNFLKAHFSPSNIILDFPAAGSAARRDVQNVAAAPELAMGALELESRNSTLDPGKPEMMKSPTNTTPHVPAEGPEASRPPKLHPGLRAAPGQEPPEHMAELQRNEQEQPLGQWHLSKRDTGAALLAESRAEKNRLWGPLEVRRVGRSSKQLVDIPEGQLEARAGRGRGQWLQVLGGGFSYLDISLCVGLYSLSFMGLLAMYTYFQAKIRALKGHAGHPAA

Row | SMILES | inhibition
1 | CC(C)c1cccc(C(C)C)c1O | 0.9% (active)
2 | O=C(O)Cc1cnc[nH]1 | 4.8% (active)
3 | COc1cc(CC(C)N)c(OC)cc1I (stereo not given) | 4.3% [setting not given] (active)
4 | O=C(O)CC[N+](=O)[O-] | -3.4% [setting not given] (inactive)
5 | NCC(CC(=O)O)c1ccc(Cl)cc1 (stereo not given) | 1.1% [setting not given] (active)
6 | O=P1(N(CCCl)CCCl)NCCCO1 (stereo not given) | 4.8% (active)
7 | CN1CCc2cc(O)cc3c2[C@H]1Cc1ccc(O)c(O)c1-3 | 25.4% (active)
8 | C[C@H](N)Cc1cccc(C(F)(F)F)c1 | 1.6% [setting not given] (active)
9 | CC(C)(C)NCC(O)c1ccccc1Cl (stereo not given) | -0.6% (inactive)
10 | Fc1ccc(C(OCCN2CCN(CCCc3ccccc3)CC2)c2ccc(F)cc2)cc1 | 6.5% (active)
11 | C=C(C)[C@H]1Cc2c(ccc3c2O[C@@H]2COc4cc(OC)c(OC)cc4[C@@H]2C3=O)O1 | 8.2% [setting not given] (active)
12 | NC(=O)CI | -1.4% (inactive)
13 | CC(=O)[C@H]1CCC2C3CC[C@H]4C[C@H](O)CC[C@]4(C)C3CC[C@@]21C (stereo not given in full) | -2.4% [setting not given] (inactive)
14 | NCC(O)c1cc(O)c(O)cc1F (stereo not given) | 12.3% (active)
15 | CC(C)NP(=O)(NC(C)C)OP(=O)(NC(C)C)NC(C)C | 10.1% (active)
16 | O=c1[nH]c2ccccc2n1C1CCN(CCCC(c2ccc(F)cc2)c2ccc(F)cc2)CC1 | 4.6% [setting not given] (active)
17 | NC(=O)c1ccc(OCC(O)CN2CC=C(c3ccc(F)cc3)CC2)cc1 (stereo not given) | 0.4% (active)
18 | COC(=O)N1CCN(C(=O)Cc2ccc(Cl)c(Cl)c2)C(CN2CCCC2)C1 (stereo not given) | -0.5% (inactive)
19 | O=C(O)CCCc1ccc(N(CCCl)CCCl)cc1 | 4.4% [setting not given] (active)
20 | NC(=O)c1cc(N2CC2)c([N+](=O)[O-])cc1[N+](=O)[O-] | -2.6% (inactive)
21 | c1ccc2sc(C3(N4CCCCC4)CCCCC3)cc2c1 | 0.2% (active)
22 | O=C(CCCN1CCC2(CC1)C(=O)NCN2c1ccccc1)c1ccc(F)cc1 | -1% [setting not given] (inactive)

Row | SMILES | inhibition
23 | CN1CC[C@@]2(C)c3cc(OC(=O)Nc4ccccc4)ccc3N(C)[C@@H]12 | 8.3% (active)
24 | C#CCN[C@H](C)Cc1ccccc1 | 4.3% [setting not given] (active)
25 | O=C(Cc1ccc(Cl)c(Cl)c1)N1CCCCC1CN1CCCC1 (stereo not given) | -1.7% (inactive)
26 | CN1C[C@H](CNC(=O)OCc2ccccc2)C[C@@H]2c3cccc4c3c(cn4C)C[C@H]21 | 10.7% [setting not given] (active)
27 | CC(=O)c1c(O)c(C)c(O)c(Cc2c(O)c3c(c(C(=O)/C=C/c4ccccc4)c2O)OC(C)(C)C=C3)c1O | 0.8% (active)
28 | COc1ccc2[nH]cc(CCN)c2c1 | -1.9% [setting not given] (inactive)
29 | CC(O)(CS(=O)(=O)c1ccc(F)cc1)C(=O)Nc1ccc(C#N)c(C(F)(F)F)c1 (stereo not given) | -1.2% [setting not given] (inactive)
30 | C[C@@H](N)Cc1cnc[nH]1 | 11.8% (active)
31 | NCCc1c[nH]c2ccc(C(N)=O)cc12 | 0.5% (active)
32 | Cn1c(CCCC(=O)O)nc2cc(N(CCCl)CCCl)ccc21 | 33.3% (active)
33 | CCCN1CCC[C@H](c2cccc(O)c2)C1 | 0.7% (active)
34 | COc1ccc(C(CN(C)C)C2(O)CCCCC2)cc1 (stereo not given) | -1.3% (inactive)
35 | O=C1/C(=C/c2ccccc2)C[C@@]2(O)[C@H]3Cc4ccc(O)c5c4[C@@]2(CCN3CC2CC2)[C@H]1O5 | -0.8% [setting not given] (inactive)
36 | C=CCN1CC[C@]23c4c5ccc(O)c4O[C@@H]2/C(=N/N=C2\CC[C@@]4(O)C6Cc7ccc(O)c8c7[C@@]4(CCN6CC=C)[C@@H]2O8)CC[C@@]3(O)C1C5 | 1.8% (active)
37 | N[C@@H](CCl)C(=O)O | -3.4% (inactive)
38 | CC[C@@H](CO)NC(=O)[C@@H]1C=C2c3cccc4c3c(cn4C)C[C@H]2N(C)C1 | 1.6% [setting not given] (active)
39 | CCCN1CCC[C@@H]2Cc3nc(N)ncc3C[C@H]21 | -0.3% (inactive)
40 | CCCN1CCO[C@@H]2c3cc(O)ccc3OC[C@H]21 | 4.3% (active)
41 | COc1ccc(C(=O)N2CCCC2=O)cc1 | -3% [setting not given] (inactive)
42 | C=CCN1CC[C@]23c4c5ccc(O)c4O[C@H]2/C(=N/NC(=O)c2ccccc2)CC[C@@]3(O)[C@H]1C5 | -0.4% [setting not given] (inactive)
43 | CN(N=O)c1ccc(O)c(O)c1 | 5.2% (active)
44 | Cc1o[nH]c(=O)c1CC(N)C(=O)O (stereo not given) | 4.2% (active)

Row | SMILES | inhibition
45 | NC(CCP(=O)(O)O)C(=O)O (stereo not given) | 2.8% (active)
46 | NCCc1ccc(S(=O)(=O)F)cc1 | 5.8% (active)
47 | NC(Cn1oc(=O)[nH]c1=O)C(=O)O (stereo not given) | 2.7% (active)
48 | CCNC(=O)[C@H]1O[C@@H](n2cnc3c(N)ncnc32)C(O)[C@H]1O (stereo not given in full) | 3.3% (active)
49 | CC(Cc1ccc(OCC(=O)O)cc1)NCC(O)c1cccc(Cl)c1 (stereo not given) | -3.3% (inactive)
50 | CC(Cc1ccc(O)cc1)NCC(O)c1cc(O)cc(O)c1 (stereo not given) | 7.9% [setting not given] (active)
51 | C=CCN1CCc2cccc3c2[C@H]1Cc1ccc(O)c(O)c1-3 | 23.6% (active)
52 | Oc1ccc2c3c1O[C@H]1c4[nH]c5ccccc5c4C[C@@]4(O)C(C2)N(CC2CC2)CCC314 (stereo not given in full) | 8.5% [setting not given] (active)
53 | O=[N+]([O-])/C=C/c1ccc2c(c1)OCO2 | -5.8% (inactive)
54 | CC(C)N(CCC(C(N)=O)(c1ccccc1)c1ccccn1)C(C)C (stereo not given) | 6.1% [setting not given] (active)
55 | O=C1C=CC(=O)C=C1 | -2.3% (inactive)
56 | NCCc1c[nH]c2ccc(O)cc12 | 23.8% (active)
57 | COc1ccc2c(c1O)-c1cccc3c1[C@@H](C2)N(C)CC3 | 3.5% (active)
58 | CCCN1CCc2cccc3c2[C@H]1Cc1ccc(O)c(O)c1-3 | 25.2% (active)
59 | Cc1c(C(=O)c2cccc3ccccc23)c2cccc3c2n1[C@H](CN1CCOCC1)CO3 | 7.5% [setting not given] (active)
60 | CS(=N)(=O)CC[C@H](N)C(=O)O (stereo not given in full) | 2% (active)
61 | Cc1ncc(CNC(=O)N(CCCl)N=O)c(N)n1 | -0.8% (inactive)
62 | NCCc1c[nH]c2ccccc12 | 5.9% [setting not given] (active)
63 | O=C1CCCN1CC#CCN1CCCC1 | -8.1% [setting not given] (inactive)
64 | CCC1(C2=NCCN2)Cc2ccccc2O1 (stereo not given) | -2.6% (inactive)
65 | c1ccc(CCCN2CCN(CCOC(c3ccccc3)c3ccccc3)CC2)cc1 | 7% (active)
